In PubChem BioAssay AID1159580 (chemical genetic matrix, 2015):
The whole screen tested about 5,500 compounds, of which about 2,000 (36%) were called active. Not shown: some 18% with an inconclusive outcome. Cut-off read from the data, not from the text of the source: active = normalized growth mostly below about 0.91 (no sharp cut-off); inconclusive = no clear call, values can overlap the other calls; inactive = mostly above about 0.92. The list shows a part of the results.

Assay: chemical genetic growth profiling, strain panel (AID 1159580);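 note: tested at 20 µM; growth read once vehicle control cultures reached saturation at 30 °C; 1 = growth at the plate median or of vehicle wells; lower values mean less growth of the strain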
Conditions: S. cerevisiae deletion strains, growth OD

Measured: normalized growth

CC1(C)C(=O)CC[C@@]2(C)C1C[C@@H](O)[C@@]1(C)C3=CC(=O)O[C@@H](c4ccoc4)[C@]3(C)CCC21 (stereo partly drawn)
inactive: locus YAL021C, strain ccr4, active compounds read low 1.02 | locus YAL026C, strain drs2, active compounds read low 1.02 | locus YAL030W, strain snc1, active compounds read low 1.02 | locus YBL061C, strain skt5, active compounds read low 1.03 | locus YBR009C, strain hhf1, active compounds read low 1.01 | locus YBR021W, strain FUR4, active compounds read low 0.967 | locus YBR023C, strain chs3, active compounds read low 1.02 | locus YBR171W, strain sec66, active compounds read low 1.04 | locus YBR229C, strain ROT2, active compounds read low 1.01 | locus YBR231C, strain swc5, active compounds read low 1.01 | locus YBR279W, strain paf1, active compounds read low 1.01 | locus YCL011C, strain gbp2, active compounds read low 1.02 | locus YCL016C, strain dcc1, active compounds read low 1.02 | locus YCL029C, strain bik1, active compounds read low 0.999 | locus YCL069W, strain vba3, active compounds read low 1.02 | locus YCR088W, strain abp1, active compounds read low 1.02 | locus YDL005C, strain med2, active compounds read low 1.05 | locus YDL035C, strain GPR1, active compounds read low 1.01 | locus YDL040C, strain nat1, active compounds read low 1.02 | locus YDL074C, strain BRE1, active compounds read low 1.01 | locus YDL101C, strain DUN1, active compounds read low 1.03 | locus YDL134C, strain PPH21, active compounds read low 1.03 | locus YDL185W, strain tfp1, active compounds read low 1.02 | locus YDL192W, strain arf1, active compounds read low 0.987 | locus YDR001C, strain nth1, active compounds read low 1.03 | locus YDR069C, strain doa4, active compounds read low 1.01 | locus YDR101C, strain arx1, active compounds read low 0.963 | locus YDR137W, strain rgp1, active compounds read low 1.05 | locus YDR159W, strain sac3, active compounds read low 1.05 | locus YDR162C, strain NBP2, active compounds read low 1.01 | locus YDR195W, strain ref2 0.982 | locus YDR297W, strain sur2, active compounds read low 1.02 | locus YDR318W, strain mcm21, active compounds read low 1.01 | locus YDR334W, strain swr1, active compounds read low 1.02 | locus YDR335W, strain msn5, active compounds read low 1.01 | locus YDR388W, active compounds read low 1 | locus YDR392W, strain spt3, active compounds read low 1.03 | locus YDR502C, strain sam2, active compounds read low 1.02 | locus YEL003W, strain gim4, active compounds read low 1.02 | locus YEL037C, strain rad23, active compounds read low 1.02 | locus YEL061C, strain CIN8 (second series), active compounds read low 1.03 | locus YEL061C, strain CIN8, active compounds read low 1 | locus YER015W, strain faa2, active compounds read low 1.01 | locus YER016W, strain bim1, active compounds read low 1.03 | locus YER110C, active compounds read low 1 | locus YER111C, strain swi4, active compounds read low 1.02 | locus YER155C, strain BEM2 (second series), active compounds read low 1.03 | locus YER155C, strain BEM2, active compounds read low 0.997 | locus YER167W, strain BCK2, active compounds read low 0.989 | locus YFR010W, strain ubp6, active compounds read low 1.01 | locus YGL078C, strain dbp3, active compounds read low 1.03 | locus YGL086W, strain mad1, active compounds read low 0.998 | locus YGL167C, strain pmr1, active compounds read low 1.04 | locus YGL173C, strain kem1, active compounds read low 1.03 | locus YGL227W, strain vid30, active compounds read low 1.03 | locus YGL240W, strain doc1, active compounds read low 1.02 | locus YGL248W, strain PDE1, active compounds read low 1.03 | locus YGL253W, strain hxk2, active compounds read low 1.01 | locus YGR135W, strain pre9, active compounds read low 1.06 | locus YGR252W, strain gcn5, active compounds read low 1 | locus YHR013C, strain ard1, active compounds read low 1.03 | locus YHR027C, strain rpn1, active compounds read low 1.02 | locus YHR079C, strain IRE1 (second series), active compounds read low 0.998 | locus YHR094C, strain hxt1, active compounds read low 0.991 | locus YHR129C, strain ARP1, active compounds read low 1.01 | locus YHR142W, strain chs7, active compounds read low 1.04 | locus YHR200W, strain rpn10, active compounds read low 1 | locus YIL066C, strain RNR3, active compounds read low 1 | locus YIL073C, strain SPO22, active compounds read low 0.977 | locus YIL125W, strain kgd1, active compounds read low 0.984 | locus YIR030C, strain dcg1, active compounds read low 0.999 | locus YJL092W, strain hpr5, active compounds read low 1.03 | locus YJL095W, strain BCK1 (second series), active compounds read low 1.01 | locus YJL095W, strain BCK1, active compounds read low 1.04 | locus YJL115W, strain asf1, active compounds read low 1.04 | locus YJL129C, strain trk1, active compounds read low 1.02 | locus YJL134W, strain LCB3, active compounds read low 1 | locus YJL154C, strain vps35, active compounds read low 1.02 | locus YJL164C, strain tpk1, active compounds read low 1.02 | locus YJL166W, strain qcr8, active compounds read low 1.02 | locus YJL168C, strain set2, active compounds read low 1 | locus YJL187C, strain SWE1 (second series), active compounds read low 1.04 | locus YJL187C, strain SWE1, active compounds read low 1.02 | locus YKL009W, strain mrt4, active compounds read low 1.02 | locus YKL068W, active compounds read low 1 | locus YKL085W, strain MDH1 (second series), active compounds read low 0.993 | locus YKL085W, strain MDH1, active compounds read low 0.993 | locus YKL160W, strain elf1, active compounds read low 1.02 | locus YKR001C, strain vps1, active compounds read low 0.975 | locus YKR026C, strain gcn3, active compounds read low 1.02 | locus YKR091W, strain srl3, active compounds read low 1.03 | locus YLL001W, strain dnm1, active compounds read low 1.03 | locus YLL026W, active compounds read low 1.02 | locus YLL041C, strain sdh2, active compounds read low 1 | locus YLR027C, strain aat2, active compounds read low 1.02 | locus YLR039C, strain RIC1, active compounds read low 1.05 | locus YLR058C, strain SHM2, active compounds read low 1.01 | locus YLR102C, strain apc9, active compounds read low 1.01 | locus YLR221C, strain rsa3, active compounds read low 1.05 | locus YLR258W, strain gsy2, active compounds read low 1.01 | locus YLR262C, strain YPT6 (second series), active compounds read low 1.06 | locus YLR268W, strain sec22, active compounds read low 0.976 | locus YLR320W, strain mms22, active compounds read low 1.03 | locus YLR330W, strain CHS5, active compounds read low 1 | locus YLR342W, strain FKS1, active compounds read low 1.02 | locus YLR357W, strain rsc2, active compounds read low 1.02 | locus YLR370C, strain arc18, active compounds read low 1.02 | locus YLR371W, strain rom2, active compounds read low 0.957 | locus YLR384C, strain iki3, active compounds read low 1.03 | locus YLR418C, strain cdc73, active compounds read low 1.05 | locus YML016C, strain PPZ1, active compounds read low 1.01 | locus YML032C, strain rad52, active compounds read low 0.987 | locus YML120C, strain ndi1, active compounds read low 1.01 | locus YML124C, strain tub3, active compounds read low 0.998 | locus YMR058W, strain fet3, active compounds read low 1.01 | locus YMR078C, strain ctf18, active compounds read low 1.01 | locus YMR125W, strain sto1, active compounds read low 1.04 | locus YMR129W, active compounds read low 1.03 | locus YMR205C, strain PFK2, active compounds read low 1.05 | locus YMR223W, strain ubp8, active compounds read low 1 | locus YMR231W, strain pep5, active compounds read low 1.02 | locus YMR307W, strain GAS1, active compounds read low 0.91 | locus YNL067W, strain RPL9B, active compounds read low 1.04 | locus YNL071W, strain lat1, active compounds read low 1.02 | locus YNL128W, strain TEP1, active compounds read low 1.01 | locus YNL153C, strain GIM3, active compounds read low 1.04 | locus YNL209W, strain ssb2, active compounds read low 1.03 | locus YNL233W, strain BNI4, active compounds read low 1.03 | locus YNL248C, strain rpa49, active compounds read low 1.03 | locus YNL250W, strain rad50, active compounds read low 1.03 | locus YNL271C, strain bni1, active compounds read low 0.999 | locus YNL298W, strain CLA4, active compounds read low 0.997 | locus YNL307C, strain MCK1, active compounds read low 1.01 | locus YNL322C, strain KRE1 (second series), active compounds read low 1.03 | locus YNR049C, strain mso1, active compounds read low 1.02 | locus YNR052C, strain pop2, active compounds read low 1.04 | locus YOL012C, strain htz1 0.777 | locus YOL147C, strain pex11, active compounds read low 0.991 | locus YOR001W, strain rrp6, active compounds read low 1.03 | locus YOR061W, strain CKA2, active compounds read low 1.01 | locus YOR069W, strain VPS5, active compounds read low 1.01 | locus YOR070C, strain gyp1, active compounds read low 1.02 | locus YOR080W, strain dia2, active compounds read low 1.02 | locus YOR083W, strain WHI5, active compounds read low 1.02 | locus YOR106W, strain vam3, active compounds read low 1.05 | locus YOR136W, strain idh2, active compounds read low 1.01 | locus YOR144C, strain elg1, active compounds read low 0.997 | locus YOR184W, strain ser1, active compounds read low 0.967 | locus YOR265W, strain rbl2, active compounds read low 1.03 | locus YOR270C, strain vph1, active compounds read low 1.04 | locus YOR290C, strain snf2, active compounds read low 1.03 | locus YOR316C, strain cot1, active compounds read low 1.01 | locus YPL051W, strain arl3, active compounds read low 1.03 | locus YPL055C, strain LGE1, active compounds read low 1.01 | locus YPL078C, strain atp4, active compounds read low 1 | locus YPL106C, strain sse1, active compounds read low 1.02 | locus YPL240C, strain hsp82, active compounds read low 1.01 | locus YPL241C, strain CIN2, active compounds read low 0.996 | locus YPR119W, strain clb2, active compounds read low 0.995 | locus YPR141C, strain kar3, active compounds read low 0.99 | locus YPR163C, strain tif3, active compounds read low 0.992 | locus YPR167C, strain met16, active compounds read low 1.01 | strain wtn01, active compounds read low 0.965
